An excerpt weighted towards active compounds, which were near 5.2% of everything screened.
ALR H2O2 inh = inhibitors of human ALR sulfhydryl oxidase, primary screen, biochemical, H2O2 detection, HRP-luminol luminescence, single point | FAD-linked sulfhydryl oxidase ALR (Homo sapiens), P55789 | purified ALR, DTT oxidation | inhibition, % (no concentration beside the values) | 290,000 compounds, 3.8% hits;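 active = mean replicate inhibition above about 79%, with every replicate also reaching it, limit read from the data; inconclusive = only one of the two criteria met; inactive = mean below limit and not every replicate reaching it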
Target sequence (P55789 whole entry, looked up): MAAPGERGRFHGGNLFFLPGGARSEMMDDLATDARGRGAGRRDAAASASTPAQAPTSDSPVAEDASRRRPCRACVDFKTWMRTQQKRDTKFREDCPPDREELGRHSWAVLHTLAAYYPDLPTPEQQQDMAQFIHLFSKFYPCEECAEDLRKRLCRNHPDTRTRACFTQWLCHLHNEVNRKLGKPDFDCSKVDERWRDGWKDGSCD
A3G deaminase = APOBEC3G DNA deaminase inhibitors, primary screen, biochemical, fluorescence, single-stranded DNA substrate, uHTS; recombinant A3G, ssDNA deamination FAM/TAMRA fluorescence; inhibition, % at 20 µM; 330,000 compounds, 0.28% hits; AID 493012, 2011;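 active = inhibition of at least 40% at 20 µM, with no more than 30% in the related APOBEC3A deaminase screen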;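 note: plate controls were DMSO wells with A3G for no effect and wells lacking A3G enzyme for full effect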
Yeast superoxide = reduction of superoxide in aged yeast, primary screen, HTS; S. cerevisiae aged cells, superoxide DHE fluorescence; hits give low values; superoxide response (% of plate mean), % at 10 µM; 330,000 compounds, 0.18% hits;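 active = superoxide response under a set limit, about three screen SD below normal, cut at about 65% in these data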;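 note: yeast aged for seven days with compound at 30 °C before DHE staining; 100% = average MFI of all compound-treated wells on the plate with controls excluded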
NRP1-CendR mod = modulators of CendR peptide binding to NRP-1, primary screen, biochemical, fluorescence polarization, uHTS; AID 602438, 2012; inhibition, % at 25 µM; FAM-RPARPAR peptide binding to NRP-1; Neuropilin-1 (Homo sapiens), O14786; 360,000 compounds, 0.85% hits;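 active = inhibition or corrected inhibition above about 18%, plus a signal ratio from 0.5 to 1.5, limit read from the data, passing the limit was not always enough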
M18AAP inhibitor = PfM18AAP inhibitors, malaria aminopeptidase, primary screen, biochemical, QFRET, recombinant enzyme | AID 1822, 2009 | inhibition, % at 7.35 µM | 290,000 compounds, 1.2% hits | H-Glu-NHMec fluorogenic cleavage | M18 aspartyl aminopeptidase (Plasmodium falciparum 3D7);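 active = inhibition above the campaign mean inhibition over all tested compounds plus 3 SD, cut at about 28% in these data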;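 note: 0% = plate median of test compound wells and 100% = 2 mM ZnCl2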
APOBEC3A inh = APOBEC3A ssDNA deaminase inhibitors, primary screen, selectivity assay for APOBEC3G inhibitor project, biochemical, FAM/TAMRA oligo cleavage fluorescence. 330,000 compounds, 0.41% hits. DNA dC->dU-editing enzyme APOBEC-3A (Homo sapiens), P31941. AID 493011, 2011. inhibition, % at 20 µM. recombinant A3A, FAM/TAMRA ssDNA deamination fluorescence;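 active = at least 40% inhibition at 20 µM here, with at most 30% in a related deaminase screen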;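 note: plate controls were A3A with DMSO for no effect and wells lacking A3A enzyme for full effect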
Target sequence (P31941 whole entry, looked up): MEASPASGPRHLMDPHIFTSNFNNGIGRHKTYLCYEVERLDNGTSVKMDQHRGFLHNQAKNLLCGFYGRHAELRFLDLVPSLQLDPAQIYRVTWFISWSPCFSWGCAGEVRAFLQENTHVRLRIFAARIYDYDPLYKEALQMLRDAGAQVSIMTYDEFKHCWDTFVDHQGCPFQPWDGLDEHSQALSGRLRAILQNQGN
CR mimetic CP = superoxide lowering in aged yeast cells, confirmation, cherry picked compounds; shares compounds with Yeast superoxide; S. cerevisiae aging, superoxide DHE fluorescence; hits give low values; superoxide response (% of plate), % at 10 µM; 850 compounds, 1% hits; AID 434994, 2010;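 active = superoxide signal below 65% of the plate average of sample wells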;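 note: cells aged with compound for 7 days at 30 degrees C before staining; 100% equals mean DHE fluorescence of all compound wells on the plate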
DHE counter = DHE quenching or ROS scavenging interference in aged yeast, artefact control for yeast caloric restriction mimetic project, S. cerevisiae BY4741, flow cytometry. shares compounds with Yeast superoxide. DHE fluorescence; hits give low values. fluorescence response, % at 10 µM. 850 tested, under 10 active. AID 435000, 2010;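 active = fluorescence response below 15%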;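 note: percent of the mean fluorescence averaged over all compound wells on the plate; lower means stronger quenching of DHE signal or ROS scavenging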
A3A conf = APOBEC3A deaminase inhibitors, retest, confirmation, selectivity assay for APOBEC3G inhibitor project, biochemical, single concentration, fluorescence readout; 1,400 compounds, 63% hits; inhibition, % at 20 µM; shares compounds with APOBEC3A inh; recombinant A3A, ssDNA deaminase UDG fluorescence assay; AID 493151, 2011;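 active = inhibition reaching a set limit, 80% of the first screen's cutoff, at 20 µM in any replicate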;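 note: plate controls were DMSO wells with A3A for no effect and wells lacking A3A enzyme for full effect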
UDG ctr A3A = E. coli UDG inhibitors, confirmation, counter-screen for APOBEC3A inhibitor project, biochemical, single concentration, fluorescence, FAM/TAMRA oligo; shares compounds with APOBEC3A inh; UDG counterscreen, FAM/TAMRA uracil oligo fluorescence; inhibition, % at 20 µM; 1,000 tested, under 10 active; AID 504714, 2011; call rule not given here
The depositor's hits bear a star; ? = inconclusive; / = no result shown.

SMILES	ALR H2O2 inh	A3G deaminase	Yeast superoxide	NRP1-CendR mod	M18AAP inhibitor	APOBEC3A inh	CR mimetic CP	DHE counter	others
O=c1[nH]c(=O)n(CCC2=CCCCC2)c(O)c1C=NC1CCN(Cc2ccccc2)CC1	-7	-8	93	-10	-13	-4	/	/
O=C(CSC1c2ccccc2-c2ccccc21)N/N=C/c1ccc(C(=O)O)cc1	-5	7	86	-1	1	-1	/	/
CC(=O)c1ccc(NC2=NCCCS2)cc1	4	-8	100	10	0	-4	/	/
COC(=O)[C@@H]1N=C(c2ccc(OC)cc2)O[C@]12C(=O)N(C)c1cccc(Cl)c12	/	/	/	-4	/	/	/	/
C[C@]12CCC(=O)C[C@H]1CC[C@@H]1[C@@H]2CC[C@]2(C)C(=O)CC[C@@H]12	/	-5	60*	-21	/	-3	83	93
O=C(C1CCCCC1)N1Cc2ccccc2-n2nncc2C1	/	/	/	-5	/	/	/	/
Cc1ccc2c(c1)C1C[N+](C)(CC(=O)c3ccc(Cl)cc3Cl)CCC1N2C(=O)c1ccc(F)cc1 (stereo unspecified)	/	13	91	8	/	79*	/	/	A3A conf=79*;UDG ctr A3A=-2
C[N+]1(C)C2CCC1CC(OC(=O)C(CO)c1ccccc1)C2 (stereo unspecified)	-8	17	84	-7	5	68*	/	/	A3A conf=74*;UDG ctr A3A=-4
C[C@]1(O)CCC2C3CC[C@@H]4CC(=O)CC[C@]4(C)C3CC[C@@]21C (stereo partly specified)	0	-4	61*	-1	/	1	88	94
Cc1cc(CN(C)C)c(OC(=O)N(C)C)cc1C	-11	-3	90	-1	4	-1	/	/
N#Cc1ccc(N2CCNCC2)c(F)c1	-15	-4	91	18	-2	-2	/	/
CCC(=NCCO)c1c(O)n(-c2ccccc2)c(=O)[nH]c1=O	-2	-5	97	5	3	-4	/	/
COc1ccc(C(C)=O)cc1CN1CC=C(c2ccccc2)CC1	-2	5	102	20	12	56*	/	/	A3A conf=33*;UDG ctr A3A=-2
C=C1C(O)[C@@H]2O[C@]3(CC[C@H](/C=C/C(C)[C@@H]4CC(C)=CC5(O[C@H](C[C@@](C)(O)C(=O)O)CCC5O)O4)O3)CC[C@H]2O[C@@H]1C(O)CC(C)[C@H]1OC2(CCCCO2)CCC1C (stereo partly specified)	0	-8	47*	/	/	-1	48*	102
CCOP(=O)(OCC)C1(O)C(=O)Nc2ccccc21 (stereo unspecified)	-7	-4	109	-3	2	3	/	/
COC(=O)C1=C(c2ccc(-c3ccccc3)c(F)c2)C[C@@H]2CC[C@H]1N2C(=O)NCCOc1ccccc1Cl	1	-7	89	3	/	-1	/	/
C[C@]12CCC3C(CC[C@H]4C[C@H](O)CC[C@]34C)C1CCC2=O (stereo partly specified)	0	-1	57*	0	/	-1	74	101
O=C(O)c1ccccc1-c1ccc(C=C2C(=O)N(c3ccccc3)C(=S)N(c3ccccc3)C2=O)o1	?	23	107	-86	8	17	/	/
